Source: publication PMC4336329 (PLoS ONE, 2015)
Screen size: about 310,000 compounds; about 14,000 (4.5%) showed an effect of 50% or more. Effects have a minus sign here. Only a selection was taken, and strong results are over-represented in it overall.

Molecular target: human ether-à-go-go-related gene (hERG) potassium channel (human, UniProt Q12809)
Assay: primary screen, population patch clamp on CHO cells stably expressing hERG; higher = less effect of the substance
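Note: peak tail current of the secondary pulse compared with the same well before compound.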

Sequence of human ether-à-go-go-related gene (hERG) potassium channel (Q12809 whole entry, looked up): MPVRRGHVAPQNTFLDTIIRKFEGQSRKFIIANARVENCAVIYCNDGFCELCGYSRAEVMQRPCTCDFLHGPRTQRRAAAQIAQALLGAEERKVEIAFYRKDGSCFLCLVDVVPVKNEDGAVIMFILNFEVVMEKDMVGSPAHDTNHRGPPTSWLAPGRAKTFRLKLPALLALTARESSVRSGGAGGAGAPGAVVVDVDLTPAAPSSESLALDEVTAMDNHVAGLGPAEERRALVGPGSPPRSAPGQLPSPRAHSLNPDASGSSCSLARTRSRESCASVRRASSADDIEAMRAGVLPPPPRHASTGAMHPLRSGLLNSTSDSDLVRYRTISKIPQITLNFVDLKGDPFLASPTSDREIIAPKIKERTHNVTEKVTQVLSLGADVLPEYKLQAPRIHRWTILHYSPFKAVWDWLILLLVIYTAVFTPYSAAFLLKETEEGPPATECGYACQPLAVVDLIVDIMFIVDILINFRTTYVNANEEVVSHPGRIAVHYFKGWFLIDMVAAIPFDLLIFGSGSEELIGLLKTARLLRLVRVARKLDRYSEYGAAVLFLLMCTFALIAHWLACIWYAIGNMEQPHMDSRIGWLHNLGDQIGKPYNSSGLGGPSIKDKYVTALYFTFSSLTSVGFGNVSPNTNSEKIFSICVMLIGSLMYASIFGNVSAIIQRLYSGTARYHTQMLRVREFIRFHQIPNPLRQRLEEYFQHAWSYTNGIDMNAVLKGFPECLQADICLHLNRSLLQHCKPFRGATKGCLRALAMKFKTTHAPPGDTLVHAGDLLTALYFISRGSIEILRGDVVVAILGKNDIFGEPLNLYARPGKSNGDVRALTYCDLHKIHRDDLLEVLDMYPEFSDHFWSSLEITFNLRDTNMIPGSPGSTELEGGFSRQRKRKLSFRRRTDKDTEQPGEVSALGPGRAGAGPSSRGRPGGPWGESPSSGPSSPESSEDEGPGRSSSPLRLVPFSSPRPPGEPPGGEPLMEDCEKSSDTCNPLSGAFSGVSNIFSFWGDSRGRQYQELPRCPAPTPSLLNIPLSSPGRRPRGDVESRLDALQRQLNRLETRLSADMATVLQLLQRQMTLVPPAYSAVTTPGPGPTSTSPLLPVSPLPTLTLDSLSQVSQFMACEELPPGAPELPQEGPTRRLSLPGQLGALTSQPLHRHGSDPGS

Question: How did the “hERG current change (%, negative = inhibition) at 10uM” value turn out when `O=C(c1ccc(C(F)(F)F)cc1)C1CCCN(C(=O)CCc2ccncc2)C1` (stereo not shown) was run?
Answer: -59.4%

Question: For `CC(=O)N1CCN(c2ccccc2NC(=O)c2ccc(-c3cccc([N+](=O)[O-])c3)o2)CC1`, which “hERG current change (%, negative = inhibition) at 10uM” value is on record?
Answer: -75.4%

Question: How did the “hERG current change (%, negative = inhibition) at 10uM” value turn out when `CC(=O)CCS(=O)(=O)c1ccc(C)c(C)c1` was run?
Answer: 1.19%

Question: For `CCC(C)NCCOCCOc1ccc(C)cc1Br.O=C(O)C(=O)O` (stereo not shown), which “hERG current change (%, negative = inhibition) at 10uM” value is on record?
Answer: -41%

Question: Which “hERG current change (%, negative = inhibition) at 10uM” value does the source give for `COc1cccc(CN(CC(=O)NCC2CCCO2)C(=O)CNS(=O)(=O)c2ccccc2)c1` (stereo not shown) here?
Answer: 7.52%

Question: How did the “hERG current change (%, negative = inhibition) at 10uM” value turn out when `Cn1cc(CN2CCCC(CNC(=O)c3ccc4c(c3)OCO4)C2)c2ccccc21` (stereo not shown) was run?
Answer: -43.6%

Question: Which “hERG current change (%, negative = inhibition) at 10uM” value does the source give for `Cc1ccc(-c2cc(C(=O)N3CCN(c4ccccc4O)CC3)c3ccccc3n2)o1` here?
Answer: -70.9%

Question: With `CC(C)[C@H](NS(=O)(=O)c1ccccc1)C(=O)OCC(=O)Nc1ccccc1Sc1ccccc1` as the molecule, how does the “hERG current change (%, negative = inhibition) at 10uM” value read?
Answer: 1.98%

Question: `CCOC(=O)C1CCCN(CC(=O)Nc2c(C(=O)OC)[nH]c3ccc(Br)cc23)C1` (stereo not shown) was tested. Which “hERG current change (%, negative = inhibition) at 10uM” value did it give?
Answer: -30.9%

Question: `CCN(C(=O)CN1CCN(c2cccc(C(F)(F)F)c2)CC1)c1c(N)n(Cc2ccccc2)c(=O)[nH]c1=O` was tested. Which “hERG current change (%, negative = inhibition) at 10uM” value did it give?
Answer: -20.3%

Question: For `COc1ccc(CNC(=O)C2CCCN(S(=O)(=O)N3CC(C)CC(C)C3)C2)c(OC)c1` (stereo not shown), which “hERG current change (%, negative = inhibition) at 10uM” value is on record?
Answer: -6.97%

Question: Which “hERG current change (%, negative = inhibition) at 10uM” value does the source give for `COc1ccc(-n2ncc3c2CC(C)(C)CC3NC(=O)c2ccc(OC)o2)cc1` (stereo not shown) here?
Answer: -50.2%

Question: Which “hERG current change (%, negative = inhibition) at 10uM” value does the source give for `CCCCCCC1CC(C)(C(=O)C[NH2+]c2nncs2)OC1=O.[Br-]` (stereo not shown) here?
Answer: -66.3%

Question: Which “hERG current change (%, negative = inhibition) at 10uM” value does the source give for `O=c1c2ccccc2nc(-c2ccc(-c3ccccc3)cc2)n1-c1ccncc1` here?
Answer: -42.9%

Question: `COc1ccc(S(=O)(=O)N2CCCCC2)cc1NC(=O)CN(Cc1ccco1)Cc1ccco1` was tested. Which “hERG current change (%, negative = inhibition) at 10uM” value did it give?
Answer: -23.7%

Question: For `COCCOC1CCN(C(=O)C2CCC(=O)N(Cc3cccc(F)c3)C2)CC1` (stereo not shown), which “hERG current change (%, negative = inhibition) at 10uM” value is on record?
Answer: 20.1%

Question: How did the “hERG current change (%, negative = inhibition) at 10uM” value turn out when `Cc1cc(OCCCN2CCCC2)ccc1Cl` was run?
Answer: -42.9%

Question: For `CCOC(=O)C1CCN(C(=O)CSc2cc(=O)n(CC)c3ccccc23)CC1`, which “hERG current change (%, negative = inhibition) at 10uM” value is on record?
Answer: -29.4%

Question: For `CN1CCN(c2ccccc2NC(=O)c2ccc(-c3cccc([N+](=O)[O-])c3)o2)CC1`, which “hERG current change (%, negative = inhibition) at 10uM” value is on record?
Answer: -51.8%

Question: With `Cn1cc(C=C2C(=O)OC3(CCCCC3)OC2=O)c2ccccc21` as the molecule, how does the “hERG current change (%, negative = inhibition) at 10uM” value read?
Answer: 9.19%

Question: For `Cc1ccc(C2(C(F)(F)F)NC(=O)N3CCCN=C3S2)cc1` (stereo not shown), which “hERG current change (%, negative = inhibition) at 10uM” value is on record?
Answer: 16.5%

Question: For `COc1cc(CO)ccc1Oc1nc2ccccc2n2cnnc12`, which “hERG current change (%, negative = inhibition) at 10uM” value is on record?
Answer: 10.7%

Question: With `C[C@H]1CCC(=O)N([C@H](CSc2ccc(Br)cc2)Cc2ccccc2)CC1` as the molecule, how does the “hERG current change (%, negative = inhibition) at 10uM” value read?
Answer: 7.31%

Question: How did the “hERG current change (%, negative = inhibition) at 10uM” value turn out when `Cc1sc2cc3c(c(C(=O)c4ccccc4)[n+]2c1C)-c1cccc2cccc-3c12.[Br-]` was run?
Answer: -77.1%

Question: With `O=C(c1ccco1)N1CCN(C(=O)c2ccccc2[N+](=O)[O-])CC1` as the molecule, how does the “hERG current change (%, negative = inhibition) at 10uM” value read?
Answer: 22.4%

Question: `Cc1ccc(C(=O)c2cc([N+](=O)[O-])ccc2N2CCN(C)CC2)cc1` was tested. Which “hERG current change (%, negative = inhibition) at 10uM” value did it give?
Answer: -64.5%

Question: With `CCn1c(=O)cc(OCC(=O)NCCCN2CC(C)CC(C)C2)c2ccccc21` (stereo not shown) as the molecule, how does the “hERG current change (%, negative = inhibition) at 10uM” value read?
Answer: -12.5%

Question: For `Nc1cc(=O)[nH]c(SCc2ccccc2Cl)n1`, which “hERG current change (%, negative = inhibition) at 10uM” value is on record?
Answer: 3.76%

Question: For `CC(C)NS(=O)(=O)c1ccc(NC(=O)C(C)OC(=O)CCC2CCCC2)cc1` (stereo not shown), which “hERG current change (%, negative = inhibition) at 10uM” value is on record?
Answer: 7.06%

Question: With `COC(=O)C1CCN(C(=O)c2cc3c(=O)n4cccc(C)c4nc3n2Cc2ccccc2)CC1` as the molecule, how does the “hERG current change (%, negative = inhibition) at 10uM” value read?
Answer: 13.2%

Question: For `CCCc1nn2c(=O)cc(CSCC(=O)Nc3ccccc3OC)nc2s1`, which “hERG current change (%, negative = inhibition) at 10uM” value is on record?
Answer: 14.8%
